An excerpt weighted towards active compounds, which were near 0.28% of everything screened.
Tb PFK block: blocks T. brucei phosphofructokinase; O15648; T. brucei PFK, ADP-Glo luminescence; Potency, µM (titrated, usually from 57.5 µM), for inactives: top-dose activity, negative = inhibition, hits mostly inhibitors; actives 0.17% (n = 330,000); AID 485367;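 further: potency means the concentration at half of the fitted maximal effect; 0% = uninhibited 1x PFK enzyme wells and -100% = no-enzyme wells; nearly all actives have a fitted effect of over 60% in size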
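Activity is normalized to no-enzyme wells (full inhibition) and 1.25 nM enzyme wells (no inhibition). Reaction: 0.5 mM F6P, 0.1 mM ATP, 45 min RT, ADP-Glo luminescence; concentration-response curves fitted and classed by quality.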
USP2a block: USP2a (human) protease inhibition; O75604; USP2 core, Ub-CHOP2 coupled fluorogenic reporter, 485/531; Potency, µM (titrated, usually from 38.3 µM), for inactives: at the highest dose activity change, negative = inhibition, usual class: inhibitors; actives 0.01% (n = 330,000); AID 463254;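 further: potency means the concentration at half of the fitted maximal effect; plate controls were DMSO wells for no effect and full inhibition by NEM control for full effect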
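Deubiquitinase activity read as fluorescence (485/531 nm) after Ub-CHOP2 cleavage activates the enterokinase reporter on its substrate; USP2 core 10nM, Ub-CHOP2 and substrate 25nM each, 30min compound preincubation then 60min RT; data normalized to NEM, curves fitted.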
PI4K2A inh: inhibitors of human PI4K2A | purified PI4K2A, ADP-Glo luminescence, 1 h; active compounds read low | activity change, negative = inhibition, % at 76.9 µM | actives 0.13% (n = 420,000); in the data active means activity change below about -50%; inconclusive means mostly about -30% to -49%;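 further: -100% = wells without enzyme as full effect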
Target sequence (Q9BTU6 whole entry, looked up): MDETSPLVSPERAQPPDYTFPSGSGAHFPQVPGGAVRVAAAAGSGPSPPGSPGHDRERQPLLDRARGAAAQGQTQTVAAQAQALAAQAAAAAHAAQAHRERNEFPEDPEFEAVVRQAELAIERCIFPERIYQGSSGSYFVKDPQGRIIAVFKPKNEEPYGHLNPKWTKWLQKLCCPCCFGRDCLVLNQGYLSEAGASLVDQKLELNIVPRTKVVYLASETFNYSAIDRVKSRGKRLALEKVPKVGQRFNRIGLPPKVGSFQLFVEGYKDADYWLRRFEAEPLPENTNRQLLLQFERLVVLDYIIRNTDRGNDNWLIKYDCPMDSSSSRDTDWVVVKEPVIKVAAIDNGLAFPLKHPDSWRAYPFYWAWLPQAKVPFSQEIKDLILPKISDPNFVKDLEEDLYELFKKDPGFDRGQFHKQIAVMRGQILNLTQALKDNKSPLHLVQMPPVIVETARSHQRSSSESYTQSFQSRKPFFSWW
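Compounds are screened against recombinant PI4K2A using PI as substrate and ATP, the latter dispensed at 300 microM. Reactions run one hour at ambient temperature before ADP-Glo detection; full inhibition defined by wells lacking enzyme.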
Pin1 inh: blocks the human prolyl isomerase Pin1; actives 0.009% (n = 390,000); AID 504891; Q13526; Pin1 FP peptide displacement, HiFluor488, 10 min; Potency, µM (doses to about 115 µM), for inactives: at the highest dose activity, negative = inhibition, hits mostly inhibitors; active means well fitted inhibition curve with a large enough effect in the polarisation, with a control signal flat, not every such curve was filed as active; inconclusive means small, poorly fitted or top-dose-only effect, or effect the other way, or a change in a side signal; inactive means no such curve, though single readings can be large or run the other way; the % refers to the polarisation; further: potency means the concentration at half of the fitted maximal effect
PGK inhibitor: blocks T. brucei phosphoglycerate kinase; PGK/GAPDH coupled, Kinase-Glo luminescence, 60 min; Potency, µM (highest dose often 57.5 µM), for inactives: top-dose activity change, negative = inhibition, hits mostly inhibitors; actives 0.043% (n = 380,000); further: potency means the concentration at half of the fitted maximal effect; nearly all actives have a fitted effect of over 60% in size
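Luminescent ATP detection (Kinase-Glo Plus) follows a 60-minute room-temperature incubation, with wells lacking PGK as controls. Buffer: 100 mM TEA (pH 7.6), 5 mM MgCl2, 0.01% Tween-20. Coupling enzyme GAPDH (100 nM final) supplies unstable 1,3-BPG in-well.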
* hit, by the source's call; i = inactive; ? = inconclusive; . = not tested or not shown. Unless noted, the call rests on the fitted dose curve; in most records, active means well fitted curve in the direction sought with a large enough effect; inconclusive means small, poorly fitted or top-dose-only effect, or another doubt; inactive means no such curve, though single readings can be large; an effect the other way counts as inactive or inconclusive. Unless noted, on the % scale 0 is the no-effect control and ±100 the full control effect.

SMILES | Tb PFK block | USP2a block | PI4K2A inh | Pin1 inh | PGK inhibitor
COc1ccc(C2C3=C(N=CN(CCN4CCOCC4)C3N)Oc3ccccc32)cc1OC (stereo unspecified) | . | . | . | 2.4% | .
Cc1ccc(S(=O)(=O)N2CCN(C(=O)/C=C/c3ccco3)CC2)cc1 | -27.3% | 0.2% | 0.0 | -3.7% | -17.8%
CC1=NN(c2ccc(Br)cc2)C(=O)/C1=C/c1ccc(-c2ccccc2C(=O)O)o1 | -5.7% | -1.3% | -50.2* | . | -15.7%
COc1ccc(C2Nc3ccccc3C(=O)N2Cc2ccccc2)cc1COc1ccc(Cl)cc1 (stereo unspecified) | . | . | . | 7.9% | .
Nc1c(-c2ccncc2)cc[nH]c1=O | . | . | . | -16.8% | .
O=C1C(=Cc2ccc(Br)o2)C(=O)c2ccccc21 | ? | -25.0% | -9.8 | 3.01µM* | 7.94µM*
Cc1ccc(C)c(S(=O)(=O)N2CCN(C(=O)/C=C/c3ccco3)CC2)c1 | ? | 22.4µM* | ? | 4.2% | -12.0%
Cc1cc(=O)oc2cc(O[C@@H]3SC[C@@H](O)[C@H](O)[C@H]3O)ccc12 | . | . | -0.5 | . | .
Nc1cc(-c2ccncc2)c[nH]c1=O | ? | 8.0% | -54.9* | ? | -1.2%
COc1ccc(NC(=O)c2cc([N+](=O)[O-])ccc2O)cc1 | -6.2% | 3.5% | -62.6* | -8.5% | ?
COc1ccccc1-c1ccc(/C=C2/C=C(C)OC2=O)o1 | 0.7% | -2.1% | -10.7 | ? | -9.9%
COc1ccc(CN(Cc2ccccc2)S(=O)(=O)c2ccccc2)cc1COc1ccc(NC(C)=O)cc1 | . | . | . | 2.9% | .
COC(=O)c1ccc2c(c1)C(=O)/C(=C/c1ccc(O)cc1)O2 | -0.5% | 4.0% | -1.8 | ? | 1.2%
Cc1nc2sc(-c3ccccc3)cc2c(=O)n1N | -2.2% | 1.0% | -51.7* | 6.5% | 20µM*
Cc1cc(C)c2c(=O)n(CC(=O)NCCCN3CCN(c4ccccc4F)CC3)sc2n1 | 12µM* | 0.4% | -1.7 | -1.0% | -6.7%
COc1cccc(/C=C2/NC(=O)N(CC(=O)Nc3ccc(C)cc3)C2=O)c1OCc1cccc(C(=O)O)c1 | 1.9% | 0.7% | -8.9 | . | -18.4%
Cc1ccccc1CS(=O)(=O)CCC(=O)NCCCN1CCN(c2ccccc2F)CC1 | -1.2% | 1.6% | 7.9 | -2.6% | 3.2%
CC1=C/C(=C\c2ccc(Br)o2)C(=O)O1 | ? | 4.8% | -11.0 | ? | 10µM*
N=c1c2c(ccn1CCc1ccccc1)Oc1ccc3ccccc3c1C2c1ccccc1 (stereo unspecified) | . | . | . | 26.8% | .
Cc1[nH][nH]c(=O)c1C(c1ccc(-c2ccc(C(=O)O)cc2)o1)c1c(C)[nH][nH]c1=O | ? | -1.2% | -54.5* | -11.1% | -3.5%
CC1(C)C(/C=C/C=C/C=C/C=C2\N(CCCCS(=O)(=O)O)c3ccc4ccccc4c3C2(C)C)=[N+](CCCCS(=O)(=O)[O-])c2ccc3ccccc3c21 | . | . | -64.7* | ? | ?
C=CC[C@@H](CC(=O)NCCO)C(=O)NC[C@H](OC(=O)[C@@H](CC=C)Cc1ccc(F)cc1)c1ccccc1 | -6.6% | 3.1% | -51.5* | -1.5% | i
COc1cccc(C2C(C#N)=C(NC(=O)CCc3ccccc3)Oc3ccc4ccccc4c32)c1 (stereo unspecified) | . | . | . | -5.5% | .
COc1ccc(NC(=O)c2cccc([N+](=O)[O-])c2)cc1 | -2.1% | 2.3% | 2.0 | 3.7% | -2.6%
Cc1nc(NC(=O)c2ccco2)sc1C(=O)O | 0.8% | -7.0% | -67.2* | -0.3% | ?
Cc1ccc(NC(=O)CN2C(=O)N/C(=C/c3ccccc3OCc3cccc(C(=O)O)c3)C2=O)cc1 | ? | -1.3% | -19.8 | . | 22.4µM*
C=CC[C@@H](CC(=O)N[C@@H](CO)Cc1ccccc1)C(=O)NC[C@H](OC(=O)[C@@H](CC=C)Cc1ccc(F)cc1)c1ccccc1 | 0.3% | 1.9% | 0.1 | -7.1% | -8.7%
Cc1[nH][nH]c(=O)c1C(c1ccc(-c2ccc(F)cc2)o1)c1c(C)[nH][nH]c1=O | -14.9% | -1.1% | ? | -1.4% | 2.4%
COc1cccc(/C=C2\Oc3ccc(O)cc3C2=O)c1O | -0.1% | 1.1% | -60.5* | ? | -29.9%

Bioassay records from PubChem.
